# Test results from the supplement of paper PMC13094657.
# ± gives the standard deviation of the averaged measurements.
# Experiments:
# [1] = tested on: MDA-MB-231; test: cell viability relative to vehicle unstimulated control (fraction); higher = more viable cells; conditions: pre-treatment time: 18 h then 24 h IFNg/TNF
# [2] = tested on: MDA-MB-231; test: kynurenine production, fold change vs DMSO IFNg/TNF control; higher = more kynurenine produced (less inhibition); conditions: pre-treatment time: 18 h then 24 h IFNg/TNF
# Method in brief: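 In 96-well plates, MDA-MB-231 cells (7 × 10^4/well) were given 24 h to settle, pre-treated for 18 h with each natural product in 0.1% DMSO, and stimulated for 24 h with IFNγ (1 U/ml) and TNF (6.25 ng/ml) at 37°C. Supernatants were processed with trichloroacetic acid and p-dimethylaminobenzaldehyde and read at 492 nm against 0–100 μM standards. In the first screening round, kynurenine production, as fold change over same-plate cytokine-stimulated vehicle wells, was averaged over duplicate plates.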
# 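Wherever cell viability relative to vehicle unstimulated control is given: viability of the cells left after supernatant collection, read with Deep Blue dye added for 4 h, as absorbance at 570 nm minus 600 nm.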
SMILES,cell viability [1],kynurenine production [2]
CC(=O)O[C@@]12CO[C@@H]1C[C@H](O)[C@@]1(C)C(=O)[C@H](O)C3=C(C)[C@@H](OC(=O)[C@H](O)[C@@H](NC(=O)OC(C)(C)C)c4ccccc4)C[C@@](O)([C@@H](OC(=O)c4ccccc4)[C@H]21)C3(C)C [Docetaxel] (compound dose: 10 uM),0.923 ± 0.067,0.758 ± 0.051
C[C@@H]1O[C@@H](OC[C@H]2O[C@@H](Oc3c(-c4ccc(O)c(O)c4)oc4cc(O)cc(O)c4c3=O)[C@H](O)[C@@H](O)[C@@H]2O)[C@H](O)[C@H](O)[C@H]1O [Rutin] (compound dose: 10 uM),0.867,0.755 ± 0.058
COc1ccc2cc3[n+](cc2c1OC)CCc1cc2c(cc1-3)OCO2 [Berberine] (compound dose: 10 uM),0.8829 ± 0.0012,0.807 ± 0.11
C[C@@H]1C[C@@H]2O[C@@]3(O[C@@H]2C(C)(C)O)[C@H](O)[C@@]2(C)[C@@H]4CC[C@H]5C(C)(C)[C@@H](O)CC[C@@]56C[C@@]46CC[C@]2(C)[C@@H]13 [Cimigenol] (compound dose: 10 uM),1.03 ± 0.066,0.778 ± 0.31
C[C@H](CC[C@@H](O)C(C)(C)O)[C@H]1CC[C@@]2(C)[C@@H]3CC=C4[C@@H](CC[C@H](O)C4(C)C)[C@]3(C)[C@H](O)C[C@]12C [Mogrol] (compound dose: 10 uM),0.939 ± 0.051,0.905 ± 0.15
C[C@H]1O[C@@H](O[C@H]2CC[C@@]3(C)[C@@H](CC[C@]4(C)[C@@H]3C=C[C@]35OC[C@@]6(CCC(C)(C)C[C@H]63)[C@@H](O)C[C@]54C)[C@]2(C)CO)[C@H](O)[C@@H](O[C@@H]2O[C@H](CO)[C@@H](O)[C@H](O)[C@H]2O)[C@H]1O [Saikosaponin A] (compound dose: 10 uM),1.015 ± 0.0091,0.824 ± 0.1
